# Test results: the supplement of paper PMC12494721
# Counter-ions that a name gives are not always drawn.
# What was measured:
# Conditions in all cases: incubation time: 27 h, anaerobic, 37 °C;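 for the amine columns active = adjusted P below 0.05 in both replicates with a change the same way and a mean fold change under 0.8 or over 1.25; inactive = the rest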
# [1] = test system: Clostridium sporogenes DSM 1664; assay: growth (OD595) fold change vs plate DMSO controls (fold change (ratio)); higher = more growth
# Outline: (§1)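 Anaerobic mGAM cultures in 96-well plates were grown for 27 h at 37 °C, and absorbance was then read at 595 nm. After blank and compound background correction with 20 µM compound solutions in water, a calibration factor of 5 gave OD. Growth is the fold change relative to the median of each plate's DMSO controls. Values are means of 2 biological replicates, with fold changes above 1.5 set to NA.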
# Escherichia coli IAI1 [2] = assay: as above
# Outline: as §1
# [3] = test system: Klebsiella aerogenes DSM 30053; assay: as above
# Outline: as §1
# [4] = test system: Ruminococcus gnavus DSM 108212; assay: as above
# Outline: as §1
# [5] = test system: Klebsiella aerogenes DSM 30053; assay: fold change of Histamine concentration vs plate DMSO controls (fold change (ratio)); higher = more amine produced, active = hit call of the paper (significant change in both replicates, either direction)
# Outline: (§2)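 In 80 µL wells, cultures of four gut bacterial strains in mGAM started at OD 0.1 before a 1:1 dilution and grew anaerobically at 37 °C for 27 h. Compounds were added to 20 µM final, except sweeteners at 50 µM final. After extraction of whole cultures with cold acetonitrile/methanol plus 0.1% formic acid and centrifugation, amines were measured by LC–triple-quadrupole MS in dynamic MRM mode against external calibration curves, with within-batch drift correction. Values give fold change over DMSO controls on the same plate, averaged across 2 biological replicates.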
# [6] = test system: Clostridium sporogenes DSM 1664; assay: fold change of Tryptamine concentration vs plate DMSO controls (fold change (ratio)); higher = more amine produced, active = hit call of the paper (significant change in both replicates, either direction)
# Outline: as §2
# [7] = test system: Ruminococcus gnavus DSM 108212; assay: as above
# Outline: as §2
# Escherichia coli IAI1 [8] = assay: fold change of Putrescine concentration vs plate DMSO controls (fold change (ratio)); higher = more amine produced, active = hit call of the paper (significant change in both replicates, either direction)
# Outline: as §2
# [9] = test system: Klebsiella aerogenes DSM 30053; assay: as above
# Outline: as §2
# Escherichia coli IAI1 [10] = assay: fold change of Cadaverine concentration vs plate DMSO controls (fold change (ratio)); higher = more amine produced, active = hit call of the paper (significant change in both replicates, either direction)
# Outline: as §2
# [11] = test system: Klebsiella aerogenes DSM 30053; assay: as above
# Outline: as §2
# [12] = test system: Ruminococcus gnavus DSM 108212; assay: fold change of 2-Phenylethylamine concentration vs plate DMSO controls (fold change (ratio)); higher = more amine produced, active = hit call of the paper (significant change in both replicates, either direction)
# Outline: as §2
SMILES,growth [1],growth (Escherichia coli IAI1 [2]),growth [3],growth [4],fold change of Histamine concentration [5],fold change of Tryptamine concentration [6],fold change of Tryptamine concentration [7],fold change of Putrescine concentration (Escherichia coli IAI1 [8]),fold change of Putrescine concentration [9],fold change of Cadaverine concentration (Escherichia coli IAI1 [10]),fold change of Cadaverine concentration [11],fold change of 2-Phenylethylamine concentration [12]
CC[C@H](C)C(=O)O[C@H]1CCC=C2C=C[C@H](C)[C@H](CC[C@@H]3C[C@@H](O)CC(=O)O3)[C@H]21 [Mevastatin] (20 µM),1.15,1,1.01,1.02,0.995 (inactive),0.988 (inactive),1.02 (inactive),0.998 (inactive),1 (inactive),1.07 (inactive),0.998 (inactive),1.04 (inactive)
CC(=O)OCC(=O)[C@@]1(O)CC[C@H]2[C@@H]3CCC4=CC(=O)CC[C@]4(C)[C@@]3(F)[C@@H](O)C[C@@]21C [Fludrocortisone acetate] (20 µM),0.949,1.09,1.03,1.06,1.01 (inactive),1 (inactive),1.01 (inactive),1.09 (inactive),1 (inactive),1.02 (inactive),1 (inactive),0.966 (inactive)
COc1cc2nc(N3CCN(C(=O)C4COc5ccccc5O4)CC3)nc(N)c2cc1OC (stereo not drawn) [Doxazosin mesylate] (20 µM),0.926,0.974,0.995,1.13,1.01 (inactive),1.1 (inactive),0.943 (inactive),1.02 (inactive),1 (inactive),0.983 (inactive),0.991 (inactive),0.932 (inactive)
CN1CCN(C2=Nc3ccccc3Oc3ccc(Cl)cc32)CC1 [Loxapine succinate] (20 µM),1.12,1.04,1.04,1.4,0.932 (inactive),1.04 (inactive),0.962 (inactive),0.998 (inactive),1 (inactive),1.01 (inactive),1.02 (inactive),0.973 (inactive)
CO[C@@]1(NC(=O)CSCC#N)C(=O)N2C(C(=O)O)=C(CSc3nnnn3C)CS[C@@H]21 [Cefmetazole sodium salt] (20 µM),0,0.0115,1.16,–,1.12 (inactive),0.0521 (active),0.978 (inactive),0.284 (active),1.05 (inactive),0.941 (inactive),1.03 (inactive),1.13 (inactive)
N[C@@H](C(=O)N[C@@H]1C(=O)N2C(C(=O)O)=C(Cl)CC[C@H]12)c1ccccc1 [Loracarbef] (20 µM),0,1.15,1.13,–,0.886 (inactive),0.0238 (active),0.345 (active),1.05 (inactive),1.04 (inactive),1.52 (active),1.05 (inactive),0.319 (active)
CC(C)/N=c1\cc2n(-c3ccc(Cl)cc3)c3ccccc3nc-2cc1Nc1ccc(Cl)cc1 [Clofazimine] (20 µM),0.239,1.03,1.04,–,0.999 (inactive),0.0321 (active),0.637 (active),1.04 (inactive),1.04 (inactive),1 (inactive),1.03 (inactive),0.727 (active)
Cc1c(C)c2c(c(C)c1O)CCC(C)(COc1ccc(CC3SC(=O)NC3=O)cc1)O2 (stereo not drawn) [Troglitazone] (20 µM),1.31,0.981,1.1,–,0.914 (inactive),0.721 (active),0.696 (active),1.01 (inactive),0.995 (inactive),1.01 (inactive),1.01 (inactive),0.777 (active)
COc1cc(Cc2cnc(N)nc2N)cc(OC)c1OC [Trimethoprim] (20 µM),1.03,0.272,0.472,–,0.522 (active),0.974 (inactive),0.895 (inactive),0.829 (inactive),1.22 (inactive),1.78 (active),1 (inactive),0.84 (inactive)
Cc1cc(C(C)(C)CC(C)(C)C)ccc1OCCOCC[N+](C)(C)Cc1ccccc1 [Methyl benzethonium chloride] (20 µM),0.896,1.13,1.04,–,1.11 (inactive),0.948 (inactive),0.726 (active),1.05 (inactive),1.01 (inactive),1.04 (inactive),0.985 (inactive),0.803 (inactive)
O=C(O)Cc1cc(I)c(Oc2ccc(O)c(I)c2)c(I)c1 [Tiratricol] (20 µM),0.903,1.07,1.04,0.808,1.04 (inactive),0.592 (active),0.827 (inactive),1.05 (inactive),1.01 (inactive),1.03 (inactive),1.01 (inactive),0.884 (inactive)
Nc1ncnc2c1ncn2[C@@H]1O[C@H](COP(=O)(O)O)[C@@H](O)[C@H]1O [5'-Adenylic acid] (50 µM),0.902,0.983,1.04,1.03,0.938 (inactive),0.951 (inactive),1.01 (inactive),1.01 (inactive),1.03 (inactive),0.905 (inactive),1 (inactive),0.989 (inactive)
